Measurements as given in PubChem BioAssay (Tox21).
Results filed as inconclusive are left out. Calls of active or inactive are those of the source. Unless noted, the call rests on the fitted dose curve.

Columns and labels:
[1] = Nuclear factor erythroid 2-related factor 2/antioxidant responsive element (Nrf2/ARE) small molecule agonists: qHTS cell viability counter screen in human keratinocytes (AID 1919968; active means well fitted curve in the direction sought with a large enough effect in the repeat runs; an effect the other way counts as inactive or inconclusive; further: nearly all actives have a fitted effect of over 55% in size)
In short: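 KeratinoSens cells (HaCaT keratinocytes stably carrying an ARE-luciferase reporter) were seeded at 1,500 cells/well and rested 5 h at 37 C/5% CO2. They were then exposed to compounds in DMSO for 23 h. Viability was read by CellTiter-Fluor fluorescence after 1 h.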

[2] = Nuclear factor erythroid 2-related factor 2/antioxidant responsive element (Nrf2/ARE) small molecule agonists: luciferase reporter gene qHTS assay in human keratinocytes (AID 1919969); further: nearly all actives have a fitted effect of over 35% in size
[3] = G protein-coupled receptor (GPCR) small molecule agonists, calcium flux assay: HEK293 wild type cell line counter screen (AID 1920065)
In short: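 Cells were plated and cultured 18 h at 37 C/5% CO2, then loaded with calcium dye for 1 h at 37 C. Compounds in DMSO were pin-transferred in agonist mode, and fluorescence (Ex/Em 480/540) was read kinetically for 3 min at 1 s intervals.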

[4] = p53 small molecule agonists, cell-based qHTS assay with human liver microsomes (AID 1963577);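 further: p53 response element beta-lactamase reporter cells with liver microsomes plus NADPH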
In short: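 Reporter activation was measured by LiveBLAzer fluorescence intensity in p53RE-bla cells, which had been exposed to compounds for 16 h at 37 C alongside 0.5 mg/mL human liver microsomes and 0.5 mg/mL NADPH (final concentrations).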

[5] = p53 small molecule agonists, cell-based qHTS assay with human liver microsomes: qHTS cell viability counter screen (AID 1963579); further: nearly all actives have a fitted effect of over 45% in size
In short: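 HLM-supplemented (0.5 mg/mL final) and NADPH-supplemented (0.5 mg/mL final) p53RE-bla cultures, 4,000 cells per well, were dosed with compounds in DMSO for 16 h at 37 C; luminescent ATP detection (CellTiter-Glo, 30 min, room temperature) quantified surviving cells.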

[6] = p53 small molecule agonists, cell-based qHTS assay with rat liver microsomes: qHTS cell viability counter screen (AID 1963580); further: nearly all actives have a fitted effect of over 45% in size
In short: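 Viability is assessed in parallel with the p53 reporter read: HCT-116 p53RE-bla cells receive compounds plus rat microsomes and NADPH (0.5 mg/mL final apiece), incubate 16 h at 37 C, and then CellTiter-Glo luminescence is recorded.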

[7] = p53 small molecule agonists, cell-based qHTS assay: qHTS cell viability counter screen (AID 1963581); further: nearly all actives have a fitted effect of over 45% in size
In short: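 p53RE-bla HCT-116 cells were exposed to compounds for 16 h at 37 C; after the beta-lactamase FRET read in the same wells, CellTiter-Glo was added and luminescence (intracellular ATP) read after 30 min at room temperature.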

[8] = p53 small molecule agonists, cell-based qHTS assay (AID 1963582; active means well fitted activation curve with a large enough effect in the signal ratio in the repeat runs, not every such curve was filed as active; the % refers to the signal ratio)
In short: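 p53RE-bla beta-lactamase reporter cells rested 5 h at 37 C/5% CO2, then received compounds in DMSO by pin transfer and were incubated 16 h at 37 C. LiveBLAzer B/G FRET substrate was loaded for 2 h at room temperature before fluorescence reading.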

[9] = biological target: 5-hydroxytryptamine receptor 2A (Homo sapiens) (UniProt P28223); experiment: 5-hydroxytryptamine receptor 2A (HTR2A) small molecule antagonists, cell-based qHTS assay (AID 1963586); further: nearly all actives have a fitted effect of over 45% in size
In short: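 Antagonist-mode intracellular calcium assay: DOI (4 nM) added after 5 min compound pre-incubation at room temperature to dye-loaded HTR2A-CHO cells. Fluorescence followed for 3 min, sampled every second.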

[10] = biological target: Muscarinic acetylcholine receptor M1 (Homo sapiens) (UniProt P11229); experiment: Cholinergic receptor muscarinic 1 (CHRM1) small molecule agonists, cell-based qHTS assay (AID 1963589); further: nearly all actives have a fitted effect of over 35% in size
In short: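 CHO cells stably expressing human CHRM1, seeded 18 h at 37 C/5% CO2, dye-loaded 1 h at 37 C, then given compound in agonist mode; intracellular calcium fluorescence read kinetically at 1 s intervals. Fifteen concentrations, three independent runs.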

[11] = cAMP Responsive Elements (CRE) small molecule agonists, cell-based qHTS assay (AID 1963590)
In short: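 CRE-bla HEK 293T cells in DMEM with 10% dialyzed FBS, NEAA, pyruvate and 25 mM HEPES were plated 18 h at 37 C/5% CO2, then exposed to compounds in DMSO for 3 h before LiveBLAzer B/G FRET substrate addition.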

[12] = cAMP Responsive Elements (CRE) small molecule antagonists, cell-based qHTS assay (AID 1963591; active means well fitted inhibition curve with a large enough effect in the signal ratio in the repeat runs, not every such curve was filed as active; the % refers to the signal ratio)
In short: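 CRE-bla HEK293T cells were plated 18 h at 37 °C/5% CO2, pinned with compound in DMSO, then stimulated with NKH477 at 0.25 uM final for 3 h. LiveBLAzer B/G FRET substrate was added and plates incubated 2 h at room temperature.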

[13] = biological target: Beta-2 adrenergic receptor (Homo sapiens) (UniProt P07550); experiment: Adrenergic beta2 receptor (ADRB2) small molecule antagonists, cell-based qHTS assay (AID 1963592); further: series mostly up to about 92 µM; nearly all actives have a fitted effect of over 50% in size
In short: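 Cells (CHO, stable ADRB2 overexpression) incubated 18-20hr at 37C; compounds added from DMSO; agonist mix (1nM isoproterenol, 100uM IBMX, 25uM Ro-20-1724) added; 0.5hr RT; d2-cAMP and anti-cAMP-cryptate added; 1hr RT; 665/615 nm read.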

[14] = biological target: Beta-2 adrenergic receptor (Homo sapiens) (UniProt P07550); experiment: Adrenergic beta2 receptor (ADRB2) small molecule agonists, cell-based qHTS assay (AID 1963593);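 further: CHO cells stably overexpressing human ADRB2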
In short: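 CHO cells stably over-expressing ADRB2 were plated overnight at 37C, then dosed with compounds plus a stimulation mix containing 100uM IBMX and 25uM Ro-20-1724 for 0.5hr at room temperature. cAMP was measured by HTRF competition, 1hr.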

[15] = biological target: D(2) dopamine receptor (Homo sapiens) (UniProt P14416); experiment: Dopamine D2 receptor (DRD2) small molecule agonists, cell-based qHTS assay (AID 1963594); further: nearly all actives have a fitted effect of over 35% in size
In short: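 HEK293 cells stably expressing human DRD2, pre-treated with PDE inhibitor Ro20-1724 (0.1 mM final) and compound 10 min at room temperature, then stimulated with NKH477 (200nM […]) for 30 min. cAMP read by HTRF (665/620 nm).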

[16] = biological target: D(2) dopamine receptor (Homo sapiens) (UniProt P14416); experiment: Dopamine D2 receptor (DRD2) small molecule antagonists, cell-based qHTS assay (AID 1963595; active means well fitted inhibition curve with a large enough effect in the signal ratio in the repeat runs, with a control signal flat; the % refers to the signal ratio)
In short: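 HTRF cAMP read-out at 665 and 620 nm emission (340 nm excitation). Antagonist mode: compounds were tested against 12 nM quinpirole in DRD2-HEK293 cells, with 200 nM NKH477 raising cAMP and 0.1 mM Ro20-1724 blocking its breakdown.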

[17] = biological target: KiSS-1 receptor (Homo sapiens) (UniProt Q969F8); experiment: Human kisspeptin (KISS1R) small molecule agonists, calcium flux assay in KISS1R-HEK293 cells (AID 1920064; active means well fitted curve in the direction sought with a large enough effect in the repeat runs; an effect the other way counts as inactive or inconclusive)
In short: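 HEK293 cells stably expressing human KISS1R were plated 18 h at 37 °C, loaded with calcium dye for 1 h at 37 °C, then given compound by pin tool. Fluorescence (Ex/Em 480/540) was read kinetically for 3 min.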

[18] = p53 small molecule agonists, cell-based qHTS assay with rat liver microsomes (AID 1963578)
In short: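 Compound in DMSO added to p53RE-bla cells 5 h post-plating; rat microsomes/NADPH 0.5 mg/mL final; 16 h, 37 C; LiveBLAzer 2 h RT.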

[19] = biological target: 5-hydroxytryptamine receptor 2A (Homo sapiens) (UniProt P28223); experiment: 5-hydroxytryptamine receptor 2A (HTR2A) small molecule agonists, cell-based qHTS assay (AID 1963587); further: nearly all actives have a fitted effect of over 30% in size
In short: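 CHO cells stably expressing human HTR2A, plated 18 h, loaded with calcium dye 1 h at 37 C. Agonist mode: compounds added and intracellular calcium fluorescence recorded kinetically for 2 min at 1 sec intervals.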

[20] = biological target: Muscarinic acetylcholine receptor M1 (Homo sapiens) (UniProt P11229); experiment: Cholinergic receptor muscarinic 1 (CHRM1) small molecule antagonists, cell-based qHTS assay (AID 1963588); further: nearly all actives have a fitted effect of over 40% in size; further: potency means the concentration at half of the fitted maximal effect
In short: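 CHRM1-CHO calcium-flux assay, antagonist mode. Cells were seeded 18 h, dye-loaded 1 h at 37 C and given compound for 5 min at RT, then acetylcholine was added at 50nM. FDSS fluorescence was read 3 min; 15 concentrations, three runs.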
On the % scale 0 is the no-effect control and ±100 the full control effect.

Chain of 5-hydroxytryptamine receptor 2A (Homo sapiens) (P28223 whole entry, looked up): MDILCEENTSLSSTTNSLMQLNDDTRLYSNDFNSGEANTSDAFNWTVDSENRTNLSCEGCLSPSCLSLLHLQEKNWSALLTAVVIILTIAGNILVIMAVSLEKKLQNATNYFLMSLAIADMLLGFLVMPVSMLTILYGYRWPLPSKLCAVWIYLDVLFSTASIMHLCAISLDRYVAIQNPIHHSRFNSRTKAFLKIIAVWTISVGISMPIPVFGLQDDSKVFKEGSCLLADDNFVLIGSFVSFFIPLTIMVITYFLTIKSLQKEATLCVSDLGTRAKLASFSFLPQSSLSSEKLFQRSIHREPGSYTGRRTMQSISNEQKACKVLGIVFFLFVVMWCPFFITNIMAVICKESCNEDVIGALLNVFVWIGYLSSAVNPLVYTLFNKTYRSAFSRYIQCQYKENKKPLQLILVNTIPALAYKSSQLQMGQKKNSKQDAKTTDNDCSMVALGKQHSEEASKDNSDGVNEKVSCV
Chain of KiSS-1 receptor (Homo sapiens) (Q969F8 whole entry, looked up): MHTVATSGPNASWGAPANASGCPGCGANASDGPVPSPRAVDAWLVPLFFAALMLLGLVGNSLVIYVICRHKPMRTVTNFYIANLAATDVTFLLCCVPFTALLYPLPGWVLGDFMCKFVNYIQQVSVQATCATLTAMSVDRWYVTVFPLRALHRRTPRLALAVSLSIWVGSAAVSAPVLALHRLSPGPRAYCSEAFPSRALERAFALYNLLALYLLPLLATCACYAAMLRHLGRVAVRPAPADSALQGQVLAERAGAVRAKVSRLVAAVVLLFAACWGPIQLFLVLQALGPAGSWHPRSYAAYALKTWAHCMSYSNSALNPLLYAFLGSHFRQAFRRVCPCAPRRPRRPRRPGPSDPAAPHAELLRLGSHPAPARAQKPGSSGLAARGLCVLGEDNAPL
Chain of Beta-2 adrenergic receptor (Homo sapiens) (P07550 whole entry, looked up): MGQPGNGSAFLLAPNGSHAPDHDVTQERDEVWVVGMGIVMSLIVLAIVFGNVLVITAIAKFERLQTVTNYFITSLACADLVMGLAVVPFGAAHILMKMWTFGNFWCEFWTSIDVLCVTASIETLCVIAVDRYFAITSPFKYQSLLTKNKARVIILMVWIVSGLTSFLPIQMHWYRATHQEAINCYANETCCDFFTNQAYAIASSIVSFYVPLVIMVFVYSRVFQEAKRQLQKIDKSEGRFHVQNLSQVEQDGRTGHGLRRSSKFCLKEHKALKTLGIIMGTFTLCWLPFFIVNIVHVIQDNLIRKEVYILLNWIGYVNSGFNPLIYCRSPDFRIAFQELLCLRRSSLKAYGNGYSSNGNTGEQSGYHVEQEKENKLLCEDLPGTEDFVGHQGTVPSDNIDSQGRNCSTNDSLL
Chain of D(2) dopamine receptor (Homo sapiens) (P14416 whole entry, looked up): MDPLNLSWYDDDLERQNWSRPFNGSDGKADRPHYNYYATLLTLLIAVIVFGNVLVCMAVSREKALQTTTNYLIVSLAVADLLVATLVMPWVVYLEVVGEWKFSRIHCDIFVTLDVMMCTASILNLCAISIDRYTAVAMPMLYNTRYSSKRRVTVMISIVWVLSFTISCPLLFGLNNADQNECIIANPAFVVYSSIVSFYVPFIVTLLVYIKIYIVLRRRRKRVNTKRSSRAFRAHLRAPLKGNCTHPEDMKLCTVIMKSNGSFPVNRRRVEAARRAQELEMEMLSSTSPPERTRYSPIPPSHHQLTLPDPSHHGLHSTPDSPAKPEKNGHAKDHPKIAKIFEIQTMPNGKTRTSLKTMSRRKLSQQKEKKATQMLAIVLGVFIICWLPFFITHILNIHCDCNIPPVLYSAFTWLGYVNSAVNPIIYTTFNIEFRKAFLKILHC
Chain of Muscarinic acetylcholine receptor M1 (Homo sapiens) (P11229 whole entry, looked up): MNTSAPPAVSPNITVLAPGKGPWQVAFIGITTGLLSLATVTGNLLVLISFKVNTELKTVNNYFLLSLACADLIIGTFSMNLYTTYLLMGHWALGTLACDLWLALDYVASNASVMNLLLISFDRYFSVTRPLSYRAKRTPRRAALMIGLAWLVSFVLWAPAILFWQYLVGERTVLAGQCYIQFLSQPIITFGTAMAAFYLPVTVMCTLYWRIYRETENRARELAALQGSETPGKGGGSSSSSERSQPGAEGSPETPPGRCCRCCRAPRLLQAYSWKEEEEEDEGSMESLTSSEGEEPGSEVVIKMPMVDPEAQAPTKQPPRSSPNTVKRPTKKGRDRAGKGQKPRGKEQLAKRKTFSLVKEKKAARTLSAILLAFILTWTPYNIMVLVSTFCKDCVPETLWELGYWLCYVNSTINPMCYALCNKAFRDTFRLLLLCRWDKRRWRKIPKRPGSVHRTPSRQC

COc1cccc(O)c1
inactive: Potency [1] | Potency [2] | outcome [3] | Potency [4] | Potency [5] | Potency [6] | Potency [7] | Potency [8] | Potency [9] | Potency [10] | Potency [11] | Potency [12] | Potency [13] | Potency [14] | Potency [15] | Potency [16]

O=c1c(O)c(O)c1=O
inactive: Potency [1] | Potency [2] | outcome [17] | outcome [3] | Potency [4] | Potency [18] | Potency [5] | Potency [6] | Potency [7] | Potency [8] | Potency [9] | Potency [19] | Potency [20] | Potency [10] | Potency [12] | Potency [13] | Potency [16]

O=C(O)c1cc(Cl)cc(Cl)c1
inactive: Potency [1] | Potency [2] | outcome [17] | outcome [3] | Potency [4] | Potency [18] | Potency [5] | Potency [6] | Potency [7] | Potency [8] | Potency [9] | Potency [19] | Potency [20] | Potency [10] | Potency [13] | Potency [15] | Potency [16]

C=CC(OCC)OCC
inactive: Potency [1] | Potency [2] | Potency [4] | Potency [18] | Potency [6] | Potency [7] | Potency [8] | Potency [9] | Potency [19] | Potency [20] | Potency [10] | Potency [11] | Potency [12] | Potency [13] | Potency [15]

CCN1CC(CCN2CCOCC2)C(c2ccccc2)(c2ccccc2)C1=O (stereo not given)
inactive: Potency [1] | Potency [2] | outcome [3] | Potency [18] | Potency [5] | Potency [6] | Potency [7] | Potency [8] | Potency [11] | Potency [12] | Potency [13] | Potency [14] | Potency [15] | Potency [16]

CC(C)(C)C(=O)NCCCC(=O)O
inactive: Potency [1] | Potency [2] | outcome [3] | Potency [4] | Potency [18] | Potency [7] | Potency [8] | Potency [20] | Potency [10] | Potency [11] | Potency [12] | Potency [13] | Potency [14] | Potency [15] | Potency [16]

CC(C)(c1ccc(Oc2ccc3c(c2)C(=O)OC3=O)cc1)c1ccc(Oc2ccc3c(c2)C(=O)OC3=O)cc1
inactive: Potency [1] | Potency [2] | outcome [17] | outcome [3] | Potency [4] | Potency [18] | Potency [5] | Potency [6] | Potency [7] | Potency [8] | Potency [9] | Potency [19] | Potency [11] | Potency [12] | Potency [13] | Potency [14] | Potency [15] | Potency [16]
active: Potency [20] 37.3 µM

Nc1ccnc(=O)[nH]1
inactive: Potency [1] | Potency [2] | outcome [17] | outcome [3] | Potency [4] | Potency [18] | Potency [5] | Potency [6] | Potency [7] | Potency [8] | Potency [9] | Potency [19] | Potency [20] | Potency [10] | Potency [11] | Potency [12] | Potency [13]

CC(C)(O)CCC(C)(C)O
inactive: Potency [1] | Potency [2] | outcome [3] | Potency [4] | Potency [5] | Potency [6] | Potency [8] | Potency [9] | Potency [19] | Potency [20] | Potency [10] | Potency [11] | Potency [12] | Potency [13] | Potency [15] | Potency [16]

Cc1cccn2c(=O)c(-c3nnn[nH]3)cnc12
inactive: activity change, negative = cytotoxicity [1] 0.925% [at 19 µM] | activity, positive = activation [2] -2.87% [at 19 µM] | activation [17] 0.024% [at 15.8 µM] | activation [3] -0.181% [at 11.8 µM] | activation [4] 6.61% [at 13.5 µM] | activation [18] 0.054% [at 13.6 µM] | activity change, negative = cytotoxicity [5] -18.5% [at 13.5 µM] | activity change, negative = cytotoxicity [6] -1.1% [at 13.5 µM] | activity change, negative = cytotoxicity [7] -1.22% [at 13.5 µM] | activation [8] 1.33% [at 13.5 µM] | activity, negative = inhibition [9] 5.08% [at 12.7 µM] | activation [19] 1.65% [at 15.9 µM] | activity, negative = inhibition [20] -2.73% [at 12.6 µM] | activation [10] -0.574% [at 15.8 µM] | activity change, negative = inhibition [12] 5.45% [at 18.9 µM] | activity change, negative = inhibition [13] 1.4% [at 19 µM] | activation [15] 2.69% [at 19 µM] | activity change, negative = inhibition [16] -1.25% [at 18.9 µM]

Cc1ccc2cccnc2c1
inactive: Potency [1] | Potency [2] | Potency [4] | Potency [18] | Potency [5] | Potency [7] | Potency [8] | Potency [9] | Potency [19] | Potency [20] | Potency [10] | Potency [14] | Potency [15] | Potency [16]

OC[C@@H](O)C(O)[C@@H](O)CO (stereo not given in full)
inactive: Potency [1] | Potency [2] | outcome [3] | Potency [4] | Potency [6] | Potency [7] | Potency [8] | Potency [9] | Potency [20] | Potency [10] | Potency [11] | Potency [12] | Potency [13] | Potency [15] | Potency [16]

CC(C)c1cc(C(C)C)cc(C(C)C)c1
inactive: Potency [1] | Potency [2] | outcome [17] | outcome [3] | Potency [4] | Potency [18] | Potency [5] | Potency [6] | Potency [7] | Potency [8] | Potency [9] | Potency [19] | Potency [20] | Potency [10] | Potency [11] | Potency [12] | Potency [13] | Potency [15]

NC(CS)C(=O)O (stereo not given)
inactive: Potency [1] | Potency [2] | outcome [17] | outcome [3] | Potency [4] | Potency [18] | Potency [5] | Potency [6] | Potency [7] | Potency [8] | Potency [9] | Potency [19] | Potency [20] | Potency [10] | Potency [11] | Potency [12] | Potency [13] | Potency [15] | Potency [16]
